Experiment [1] can be described thus: growth inhibition of DIPG glioma cells, dose response, cell-based, SU-DIPG-XVII, MIPE5.0, CellTiter-Glo, qHTS (AID 1347060; cut-off not given, nearly all actives have AC50 up to about 26 µM;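 for AC50: cells exposed to compound for 48 hours before viability readout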). As to conditions: SU-DIPG-XVII viability, CellTiter-Glo ATP luminescence. In general terms: In ATP-based viability assays light output follows the ATP content of the culture.
Experiment [2] in a line: growth inhibition of DIPG glioma cells, dose response, cell-based, SU-DIPG-XIII, MIPE5.0, CellTiter-Glo, qHTS (AID 1347064; cut-off not given, nearly all actives have AC50 up to about 23 µM;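 for AC50: cells exposed to compound for 48 hours before the viability read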). Particulars: SU-DIPG-XIII viability, CellTiter-Glo ATP luminescence.
The nature of experiment [3]: viability loss in pontine glioma line – cell-based, SU-DIPG-XXV, MIPE5.0, CellTiter-Glo, qHTS, dose response (AID 1347065; cut-off not given, nearly all actives have AC50 up to about 26 µM;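 note: cells exposed to compound for 48 hours before ATP readout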). As to conditions: CellTiter-Glo ATP luminescence.
A short description of experiment [4]: JHH-DIPG-1 glioma cell viability, MIPE5.0 library, CellTiter-Glo luminescence, qHTS (AID 1347067; cut-off not given, nearly all actives have AC50 up to about 26 µM;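 note: cells exposed to compound for 48 hours before readout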). Particulars: JHH-DIPG-1 glioma viability, CellTiter-Glo ATP luminescence.
The nature of experiment [5]: SU-DIPG-XXV glioma cell viability, MIPE5.0 library, qHTS (AID 1347068; cut-off not given, nearly all actives have IC50 up to about 30 µM;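 for IC50: cells exposed to compound for 48 hours before viability readout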). (In qHTS, concentration-response curves come from the screen itself.)
A short description of experiment [6]: sensitizers of A549 cells to miR-34 induction, primary screen, imaging, A549 dox-inducible miR-34, nuclei and caspase counts (AID 1347080;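 active = compounds whose cell count with miR-34 switched on is under 0.7 times the count with it off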). As to conditions: A549 miR-34 inducible, Hoechst nuclei count, 48 h.
The nature of experiment [7]: survival rescue of mitochondrial mutant cells in low glucose, primary screen, MELAS cybrids, Rieske KO mouse fibroblasts, CellTiter-Glo (AID 1508586;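 active = mean z-score across replicates of 1.96 or higher in either the MELAS or the Rieske mutant cell line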;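 note: z relative to plate mean and SD of compound and empty wells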).
Experiment [8] is described as follows: ovarian cancer cell viability with rucaparib, profiling panel, oncology-focused library, rucaparib conditional (AID 1508598). As to conditions: patient-derived ovarian cancer cells, CellTiter-Glo viability, 144 h, stronger effect = lower value.
Experiment [9] in a line: circadian clock period modulators, cell-based, LOPAC library, luminescence reporter (AID 2774; call rule not given here;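 note: values are relative to mean of DMSO wells on each plate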). Particulars: circadian reporter cells, at 7 µM, actives lie on both sides.
The mark [10] stands for this setting: stronger effect = lower value, cell number ratio, induced over uninduced.
Setting [11] is: measured here: relative caspase fold change +Dox/-Dox.
Setting [12] is: measured here: total cells with miR-34 induction, stronger effect = lower value.
Where [13] appears, read: measured here: total cells without miR-34 induction.
[14] abbreviates: MELAS cybrid survival, CellTiter-Glo 48 h, stronger effect = higher value.
The mark [15] stands for this setting: Rieske KO mouse fibroblast survival, CellTiter-Glo 72 h.
[16] abbreviates: at 0.000305 µM, OCI-C5x cells, with rucaparib 10 µM, 100% = cells with rucaparib alone.
Setting [17] is: at 0.000305 µM, OCI-C5x cells, without rucaparib.
Where [18] appears, read: at 0.000305 µM, OCI-P5x cells, with rucaparib 20 µM, 100% = cells with rucaparib alone.
The mark [19] stands for this setting: at 0.000305 µM, OCI-P5x cells, without rucaparib.
The mark [20] stands for this setting: at 0.00122 µM, OCI-C5x cells, with rucaparib 10 µM, 100% = cells with rucaparib alone.
[21] abbreviates: at 0.00122 µM, OCI-C5x cells, without rucaparib.
Setting [22] is: at 0.00122 µM, OCI-P5x cells, with rucaparib 20 µM, 100% = cells with rucaparib alone.
Setting [23] is: at 0.00122 µM, OCI-P5x cells, without rucaparib.
Setting [24] is: at 0.00488 µM, OCI-C5x cells, with rucaparib 10 µM, 100% = cells with rucaparib alone.
Setting [25] is: at 0.00488 µM, OCI-C5x cells, without rucaparib.
Setting [26] is: at 0.00488 µM, OCI-P5x cells, with rucaparib 20 µM, 100% = cells with rucaparib alone.
The mark [27] stands for this setting: at 0.00488 µM, OCI-P5x cells, without rucaparib.
The mark [28] stands for this setting: at 0.0195 µM, OCI-C5x cells, with rucaparib 10 µM, 100% = cells with rucaparib alone.
Where [29] appears, read: at 0.0195 µM, OCI-C5x cells, without rucaparib.
The mark [30] stands for this setting: at 0.0195 µM, OCI-P5x cells, with rucaparib 20 µM, 100% = cells with rucaparib alone.
Setting [31] is: at 0.0195 µM, OCI-P5x cells, without rucaparib.
Where [32] appears, read: at 0.0781 µM, OCI-C5x cells, with rucaparib 10 µM, 100% = cells with rucaparib alone.
Where [33] appears, read: at 0.0781 µM, OCI-C5x cells, without rucaparib.
Where [34] appears, read: at 0.0781 µM, OCI-P5x cells, with rucaparib 20 µM, 100% = cells with rucaparib alone.
The mark [35] stands for this setting: at 0.0781 µM, OCI-P5x cells, without rucaparib.
[36] abbreviates: at 0.313 µM, OCI-C5x cells, with rucaparib 10 µM, 100% = cells with rucaparib alone.
Where [37] appears, read: at 0.313 µM, OCI-C5x cells, without rucaparib.
Setting [38] is: at 0.313 µM, OCI-P5x cells, with rucaparib 20 µM, 100% = cells with rucaparib alone.
Setting [39] is: at 0.313 µM, OCI-P5x cells, without rucaparib.
Setting [40] is: at 1.25 µM, OCI-C5x cells, with rucaparib 10 µM, 100% = cells with rucaparib alone.
Where [41] appears, read: at 1.25 µM, OCI-C5x cells, without rucaparib.
The mark [42] stands for this setting: at 1.25 µM, OCI-P5x cells, with rucaparib 20 µM, 100% = cells with rucaparib alone.
Where [43] appears, read: at 1.25 µM, OCI-P5x cells, without rucaparib.
[44] abbreviates: at 5 µM, OCI-C5x cells, with rucaparib 10 µM, 100% = cells with rucaparib alone.
The mark [45] stands for this setting: at 5 µM, OCI-C5x cells, without rucaparib.
Where [46] appears, read: at 5 µM, OCI-P5x cells, with rucaparib 20 µM, 100% = cells with rucaparib alone.
[47] abbreviates: at 5 µM, OCI-P5x cells, without rucaparib.

Results filed as inconclusive are left out. Activity calls are given as the source filed them.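 Rule for the calls, unless noted: active = normalized viability below 100% at a tested concentration; inactive = the rest.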

The results in this text go back to PubChem BioAssay.

In general, AC50 refers to the concentration at which the activity in the assay is half-maximal. The IC50 is the concentration needed to halve the response being measured. What is called viability is a read-out of living cells in per cent, often relative to untreated cells. For `C=CC(=O)Nc1cccc(Nc2nc(Nc3ccc(NC4CN(CCF)C4)cc3OC)ncc2C(F)(F)F)c1`, the AC50 in experiment [1] is 1.48 µM (active); in experiment [2], 2.35 µM (active); in [3] it was 1.32 µM (active); in [4], 2.63 µM (active). The IC50 in experiment [5] is 0.833 µM (active). For the same compound, the fold change in experiment [6] (setting [10]) was 0.964 (inactive); in experiment [6] (setting [11]), 0.345. Also, the cell count in experiment [6] (setting [12]) is 1930; in [6] (setting [13]), 2000. Moreover, the values for the z-score in experiment [7] (setting [14]) and in experiment [7] (setting [15]) were 0.32 (inactive) and 1.6, respectively. In addition, the viability was 115% (inactive) in experiment [8] (setting [16]); 107% (inactive) in experiment [8] (setting [17]); 98.4% (active) in experiment [8] (setting [18]); 92.9% (active) in [8] (setting [19]); 122% (inactive) in experiment [8] (setting [20]); 120% (inactive) in experiment [8] (setting [21]). Moreover, the viability in [8] (setting [22]) was 99.4% (active); in experiment [8] (setting [23]), 89.9% (active); in experiment [8] (setting [24]) it was 123% (inactive); in [8] (setting [25]), 114% (inactive); in experiment [8] (setting [26]) it was 96.9% (active); in experiment [8] (setting [27]) it was 94.8% (active). Moreover, the viability in experiment [8] (setting [28]) is 118% (inactive); in [8] (setting [29]), 108% (inactive); in [8] (setting [30]) it was 98.4% (active); in experiment [8] (setting [31]) it was 103% (inactive); in experiment [8] (setting [32]), 102% (inactive); in experiment [8] (setting [33]), 115% (inactive). Besides, the viability was 103% (inactive) in experiment [8] (setting [34]); 98.1% (active) in [8] (setting [35]); 132% (inactive) in experiment [8] (setting [36]); 127% (inactive) in experiment [8] (setting [37]); 106% (inactive) in experiment [8] (setting [38]); 104% (inactive) in experiment [8] (setting [39]). Further, the viability in experiment [8] (setting [40]) was 119% (inactive); in experiment [8] (setting [41]) it was 126% (inactive); in experiment [8] (setting [42]) it was 83.8% (active); in experiment [8] (setting [43]), 83.2% (active); in [8] (setting [44]), 19.5% (active); in [8] (setting [45]), 94.4% (active). Also, the figures for the viability in [8] (setting [46]) and in experiment [8] (setting [47]) were 13.3% (active) and 20% (active), respectively.

For `CCOC(=O)CCNc1cc(N2CCc3ccccc3CC2)nc(-c2ccccn2)n1`, the AC50 in [1] was 2.95 µM (active); in [2], 3.32 µM (active); in experiment [3] it was 14.8 µM (active); in experiment [4], 5.25 µM (active). Further, the IC50 in experiment [5] is 8.33 µM (active). Moreover, the fold change in [6] (setting [10]) is 0.698 (active); in [6] (setting [11]) it was 1.37. Moreover, the cell count in [6] (setting [12]) came out at 3830; in experiment [6] (setting [13]), 5480. Also, the figures for the z-score in experiment [7] (setting [14]) and in experiment [7] (setting [15]) were -0.444 (inactive) and -0.225, respectively.

Regarding `CN(CCOc1ccc(C[C@H](Nc2ccccc2C(=O)c2ccccc2)C(=O)O)cc1)c1ccccn1`, the period change in [9] was 0.085 h (inactive). Further, the compound was classed as inactive in experiment [1], in experiment [2], in experiment [3], in experiment [4] and in experiment [5].

For `c1ccc(Cn2c(-c3ccc(OCC(C4CCNCC4)n4c(-c5ccccc5)nc5ccccc54)cc3)nc3ccccc32)cc1` (centres undefined), the AC50 is 18.6 µM (active) in experiment [1], 20.9 µM (active) in experiment [2], 13.2 µM (active) in experiment [3] and 16.6 µM (active) in experiment [4]. The IC50 in experiment [5] is 23.5 µM (active). Also, the fold change in experiment [6] (setting [10]) is 1.11 (inactive); in [6] (setting [11]) it was 0.359. Also, the cell count in [6] (setting [12]) stood at 5600; in [6] (setting [13]), 5040. Also, the z-score in experiment [7] (setting [14]) was -0.583 (inactive); in experiment [7] (setting [15]), -1.33.

For the compound `C=CC(=O)Nc1cc(Nc2nccc(-c3cn(C)c4ccccc34)n2)c(OC)cc1N(C)CCN(C)C`, the AC50 in experiment [1] is 2.95 µM (active); in [2] it was 7.42 µM (active); in experiment [3], 3.72 µM (active); in experiment [4] it was 2.63 µM (active). Besides, the concentration for half-maximal inhibition (IC50) in experiment [5] was 9.34 µM (active). Also, the fold change in experiment [6] (setting [10]) was 0.975 (inactive); in [6] (setting [11]) it was 0.432. Also, the cell count in experiment [6] (setting [12]) came out at 2760; in experiment [6] (setting [13]) it was 2830. In addition, the z-score is -0.292 (inactive) in experiment [7] (setting [14]) and 1.23 in experiment [7] (setting [15]). Also, the viability in [8] (setting [16]) was 110% (inactive); in experiment [8] (setting [17]), 114% (inactive); in [8] (setting [18]) it was 95.5% (active); in experiment [8] (setting [19]) it was 94.3% (active); in experiment [8] (setting [20]), 106% (inactive); in experiment [8] (setting [21]) it was 108% (inactive). In addition, the viability in [8] (setting [22]) is 103% (inactive); in experiment [8] (setting [23]), 103% (inactive); in [8] (setting [24]) it was 120% (inactive); in experiment [8] (setting [25]) it was 120% (inactive); in experiment [8] (setting [26]), 103% (inactive); in experiment [8] (setting [27]) it was 106% (inactive). Besides, the viability in experiment [8] (setting [28]) is 127% (inactive); in experiment [8] (setting [29]), 118% (inactive); in experiment [8] (setting [30]) it was 108% (inactive); in [8] (setting [31]), 106% (inactive); in experiment [8] (setting [32]), 133% (inactive); in [8] (setting [33]), 132% (inactive). Further, the viability in experiment [8] (setting [34]) was 105% (inactive); in experiment [8] (setting [35]) it was 107% (inactive); in experiment [8] (setting [36]), 158% (inactive); in experiment [8] (setting [37]) it was 170% (inactive); in experiment [8] (setting [38]) it was 108% (inactive); in experiment [8] (setting [39]), 108% (inactive). The viability in experiment [8] (setting [40]) was 147% (inactive); in experiment [8] (setting [41]), 173% (inactive); in experiment [8] (setting [42]) it was 91.6% (active); in [8] (setting [43]), 91.7% (active); in experiment [8] (setting [44]), 2.67% (active); in experiment [8] (setting [45]), 3.48% (active). Also, the viability in [8] (setting [46]) is 8.99% (active); in [8] (setting [47]) it was 78.5% (active).
